35 compounds from the supplement of paper PMC4723716 can be followed below.

For this test, the system named is Plasmodium falciparum NF54 stage V gametocytes. Description: viability index relative to DMSO control (fraction); higher = less gametocyte killing. To be noted: 2.5 µM, incubation time: 72 h. The procedure, abridged:
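Viability index is the count of red-stained particles in a well divided by the plate mean of solvent-only wells. Particles of 20–70 µm2 were counted in one imaged field per well after one to two hours with 3 µl of 2.5 µM MitoTracker Red CMXRos and 0.13% saponin. Before staining, P. falciparum NF54 stage V gametocytes in serum-free medium (0.75% gametocytemia, 1.25% hematocrit, 10 µl, 1,536-well plates) were kept with compound at 2.5 µM for 72 hr at 37°C under low oxygen.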

The mark [1] stands for this setting: library set: Broad Institute DOS.

± gives the uncertainty stated by the source. Whole data set: some 9,900 compounds, median “viability index relative to DMSO control” near 1, cut for the lowest 2% near 0.85. For the sample, the lowest values were picked, then their nearest neighbours and some compounds at random.

Under setting [1], `COc1cccc(CN2C[C@@]3(C2)CN([C@@H](CO)c2[nH]c4cc(OC)ccc4c32)C(=O)C2CC2)c1` registered a viability index of 0.956 ± 0.11.

For the compound `COc1ccc2c3c([C@@H](CO)N(C[C@]33CCN(CC3)C(=O)c3ccccc3)C(=O)c3ccccc3)n(C)c2c1`, the viability index under setting [1] was 0.761 ± 0.011.

Under setting [1], `CO[C@H]1CN(C)C(=O)c2ccc(NC(=O)c3cc(C)on3)cc2OC[C@H](C)NC[C@H]1C` had a viability index of 0.98 ± 0.029. On to `COc1ccc2c3c([C@@H](CO)N(C[C@]33CN(C3)C(=O)Cc3ccncc3)C(=O)Nc3ccc(F)cc3)n(C)c2c1`, for which, under setting [1], the viability index amounted to 0.974 ± 0.085. `C[C@H]1CN([C@@H](C)CO)C(=O)c2c(c3ccccc3n2C)-c2ccccc2CO[C@H]1CN(C)C` registered a viability index under setting [1] of 1.04 ± 0.052. Consider `C[C@@H]1CCCn2cc(nn2)COCCNC1=O`, for which the viability index under setting [1] amounted to 0.994 ± 0.094. Same read-out and setting: the value for `COc1cccc(C#Cc2ccc([C@@H]3[C@H](CO)N4C(=O)CN(C(=O)Cc5cccnc5)C[C@@H]34)cc2)c1` was 0.904 ± 0.094. Turning to `CC(C)C#Cc1ccc([C@@H]2[C@H](CO)N3C(=O)CN(C(=O)Cc4ccccc4)C[C@@H]23)cc1`, under setting [1], the viability index was 1.1 ± 0.016.

`C[C@H](CO)N1C[C@H](C)[C@H](CN(C)Cc2cccc(C(F)(F)F)c2)OCc2ccccc2-c2c(n(C)c3ccccc23)C1=O` showed a viability index under setting [1] of 0.972 ± 0.029. The compound `COc1ccc2c3c([C@H](CO)N(Cc4ccc5OCOc5c4)C[C@]33CN(C3)C(=O)c3ccc4OCOc4c3)n(C)c2c1` displayed a viability index (library set: Broad Institute Blood Stage) of 0.435 ± 0.088. `Cc1ccc(S(=O)(=O)N2CC[C@H]3[C@H](CO)Nc4ccc(-c5cccc(C(=O)N(C)C)c5)cc4[C@H]32)cc1` came in with a viability index under setting [1] of 0.7 ± 0.018. Under setting [1], `C[C@@H]1CCCCO[C@@H](CN(C)C(=O)CCC(F)(F)F)[C@H](C)CN([C@@H](C)CO)C(=O)c2cc(NC(=O)C3CCCCC3)ccc2O1` registered a viability index of 1.13 ± 0.072. `COc1ccccc1CN1C[C@@H](C)[C@H](OC)CN(C)C(=O)c2cc(NC(=O)Nc3ccccc3OC)ccc2OC[C@H]1C`: the viability index under setting [1] was found to be 1.02 ± 0.091. Compound `CC(C)NC(=O)Nc1cccc2c1O[C@H](CN(C)C(=O)Nc1ccccc1)[C@H](C)CN([C@@H](C)CO)C2=O` yielded a viability index under setting [1] of 0.692 ± 0.19. The same measure, in the same setting: the value for `COc1ccc(CN2C[C@H](O)COC[C@@H]3O[C@H](CC(=O)N(C)C)CC[C@H]32)cc1` was 1.08 ± 0.1; that for `COCc1cn(CC[C@@H]2CC[C@H](NC(=O)Nc3c(C)noc3C)[C@@H](CO)O2)nn1` was 1.07 ± 0.097. As to `N#C[C@H]1[C@@H](c2ccccc2C2=CCCC2)[C@H](CO)N1C(=O)Cc1ccncc1`, the viability index under setting [1] was 1.07 ± 0.13.

In the case of `Cc1ccccc1S(=O)(=O)N1C[C@@H]2N[C@H](C1)[C@H]2c1ccc(-c2cccc(C#N)c2)cc1`, the viability index under setting [1] stood at 1.03 ± 0.033. The same measure, in the same setting: the same measure for `CC(C)NC(=O)Nc1ccc2c(c1)C(=O)N(C)[C@H]1CC[C@@H](CC(=O)NCc3ccc(F)cc3)O[C@H]1CO2`: 0.814 ± 0.17; for `C[C@H]1CN([C@@H](C)CO)C(=O)c2cc(NC(=O)Nc3cccc4ccccc34)ccc2O[C@@H]1CN(C)S(=O)(=O)c1cccs1`: 1.06 ± 0.026. Take `O=C(O)C[C@H]1C[C@H]2c3cc(NC(=O)Nc4ccc(C(F)(F)F)cc4)ccc3O[C@H]2[C@@H](CO)O1`: the viability index under setting [1] was 1.06 ± 0.041. For `C[C@H](CO)N1C[C@H](C)[C@@H](CN(C)Cc2cccc(C(=O)Nc3ccccc3N)c2)OCc2ccccc2-c2c(n(C)c3ccccc23)C1=O`, under setting [1], the viability index worked out at 0.887 ± 0.053.

For `CCCNC(=O)N1C[C@@H](O)COC[C@H]2O[C@@H](CC(=O)OC)CC[C@@H]21`, under setting [1], the viability index stood at 1.14 ± 0.053. Under setting [1], `CO[C@H](CN(C)S(=O)(=O)c1ccc(C)cc1)[C@H](C)CN(C(=O)Nc1ccccc1F)[C@H](C)CO` showed a viability index of 1.06 ± 0.026. Compound `COc1ccc(CN2C[C@]3(CN(C3)S(=O)(=O)c3ccc(C)cc3)c3c([nH]c4cc(OC)ccc34)[C@H]2CO)cc1` gave a viability index under setting [1] of 0.793 ± 0.014. Consider `CC(C)C#Cc1ccc([C@@H]2[C@@H](CO)N3C(=O)CN(C(=O)Cc4ccccc4)C[C@H]23)cc1`, for which the viability index under setting [1] was determined as 1.04 ± 0.039. For `C/C=C/c1ccc2c(c1)O[C@H](CN(C)C(=O)Nc1ccc(OC)cc1)[C@H](C)CN([C@@H](C)CO)S2(=O)=O`, the viability index under setting [1] worked out at 0.988 ± 0.013. The same measure, in the same setting: the value for `COc1cccc(S(=O)(=O)N2CCCCN3[C@@H](CO)[C@H](c4ccc(C#CCC(C)C)cc4)[C@@H]3C2)c1` was 1.01 ± 0.053. Compound `COc1cccc(C#Cc2ccc([C@@H]3[C@H](C#N)N(C(=O)c4ccccn4)[C@H]3CO)cc2)c1` came in with a viability index under setting [1] of 0.929 ± 0.051. The same measure, in the same setting: the value for `C[C@H]1CN([C@@H](C)CO)S(=O)(=O)c2ccc(-c3ccncc3)cc2O[C@H]1CN(C)S(C)(=O)=O` was 1.023 ± 0.0035. Compound `COc1ccc2c3c([C@@H](CO)N(C[C@]33CCN(CC3)C(=O)Nc3cccc(F)c3)C(=O)CN3CCOCC3)n(C)c2c1` returned a viability index under setting [1] of 0.993 ± 0.12.

`COC(=O)C[C@H]1CC[C@H]2[C@@H](COc3ccc(NS(=O)(=O)c4ccc(C)cc4)cc3C(=O)N2C)O1` had a viability index under setting [1] of 1.114 ± 0.0014. Regarding `COc1cccc(C#Cc2ccc([C@H]3[C@@H](CO)N4C(=O)CN(C(=O)Cc5cccnc5)C[C@H]34)cc2)c1`, the viability index under setting [1] is 0.804 ± 0.11. Same read-out and setting: the value for `COCC#Cc1ccc([C@@H]2[C@@H](CO)N3C(=O)CN(C(=O)Nc4ccccc4F)C[C@@H]23)cc1` was 1.02 ± 0.025. In turn, `CCCC#Cc1cnc2c(c1)C(=O)N([C@H](C)CO)C[C@@H](C)[C@H](CN(C)C(=O)Nc1cc(F)ccc1F)O2` registered a viability index under setting [1] of 0.822 ± 0.058.
